# Screens: PubChem, several laboratories
# Shown are actives, neighbours in structure and some others; about 2.8% of the full set was active somewhere.
# CF NFkB block: blocks PAF-induced NF-kB reporter in cystic fibrosis cells; KKLEB NF-kB-GFP reporter, GFP fluorescence overnight; inhibition, % at 5 µM; hit rate 0.86% among 360,000; AID 588850;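 active means at least 50% inhibition at 5 µM, scaled per plate between neutral and stimulator controls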;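 further: PAF is a Pseudomonas aeruginosa culture filtrate used as stimulus; plate controls were PAF-stimulated DMSO wells for no effect and unstimulated DMSO wells for full effect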
# Peg3 promoter: Peg3 promoter activity inhibition; inhibition, % at 20 µM; hit rate 1.7% among 360,000; HeLa PEG-Prom luciferase reporter, luminescence, overnight;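 active means inhibition of at least 50% at 20 µM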
# MITF TRPM1 inh: reduces MITF-dependent TRPM1 promoter luciferase signal; inhibition, % at 12.5 µM; SK-MEL-5 TRPM1 promoter luciferase, 24 h; hit rate 0.83% among 330,000;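 active means mean inhibition across replicates of 60% or more, whatever share of single replicates reaches that level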
# KKLEB tox: counter-screen for CF NF-kB inhibitors: cytotoxicity | hit rate 0.36% among 360,000 | KKLEB CF airway cells viability, ATPlite luminescence, overnight; active compounds read low; cells stimulated with P. aeruginosa culture filtrate | activity change (cytotoxicity), % at 5 µM | AID 602141;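 active means corrected activity change at or below -50% at 5 µM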
# HIF-2a inh: inhibitors of HIF-2a. 786-0 RCC cells HIF-2a reporter, luciferase luminescence, overnight. inhibition, % at 18.8 µM. hit rate 0.72% among 360,000. AID 624352;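 active means inhibition of the luminescence signal of 40% or more relative to plate controls, in a single-dose primary screen at 18.75 µM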
# Shn3 3UTR inh: Schnurri-3 reporter inhibition in Clone20 osteoblasts | inhibition, % at 12.5 µM | Clone20 osteoblast Shn3 3'UTR firefly luciferase, 24 h | hit rate 0.52% among 360,000;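 active means mean inhibition of at least 75% with every replicate also reaching 75%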;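 further: 0% = median of neutral control wells and 100% = pilot-screen positive control compound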
# An asterisk follows results filed as active; nt = no result given.
SMILES,CF NFkB block,Peg3 promoter,MITF TRPM1 inh,KKLEB tox,HIF-2a inh,Shn3 3UTR inh
CCOc1ccc(C(=O)N[C@H](C(=O)NNC(=O)c2cccs2)C(C)C)cc1,-10,-7,-9,7,-12,5
Nc1ccn([C@@H]2O[C@H](CO)[C@@H](O)[C@@H]2O)c(=O)n1,-24,23,16,5,-7,76
CCn1c2ccc(C)cc2c2n[nH]c(=S)nc21,3,7,1,-15,14,-6
O=C(c1c[nH]c(C(=O)C(Cl)(Cl)Cl)c1)c1ccc(F)cc1Cl,16,54*,5,8,-2,23
O=C(CCCN1C(=O)/C(=C/c2cccs2)SC1=S)NNC(=O)c1cccnc1,-8,-4,7,10,14,4
Cc1c(CCOC(=O)C23CC4CC(CC(C4)C2)C3)sc[n+]1CC#N,76*,51*,20,-63*,1,77
COc1ccc(CN(C(=O)CSc2nnc(-c3ccc(F)cc3)o2)c2ccc(F)cc2)cc1,9,-9,6,-1,-13,88*
Cc1ccc2c(c1C)-c1c(ccc(C)c1C)C(=O)C2=O,86*,95*,108*,-53*,66*,54
Oc1ccc(-c2n[nH]c(C(F)(F)F)c2-c2ccccc2)c(O)c1,6,12,8,-20,12,87*
COc1ccc(Cl)cc1C(=O)OCC(=O)Nc1cccnc1Cl,-20,3,-11,13,-11,-16
CC1(C)N=C(N)N=C(N)N1c1ccccc1,-5,1,19,-1,19,3
COC(=O)c1c(NC(=O)CCl)sc(C(=O)N2CCOCC2)c1C,50*,37,25,-40,-2,-23
C/C(=N\NC(=O)c1ccccc1-n1cccc1)c1ccccn1,-18,39,nt,-3,-15,93*
O=C1NC(=Nc2ccc(Cl)cc2)/C(=C/c2ccco2)S1,17,63*,0,-18,-16,-25
C=CCNC(=O)/C(C#N)=C/c1c(N(Cc2ccccc2)Cc2ccccc2)nc2ccccn2c1=O,18,50*,10,3,26,4
C/C=C(\C)C(=O)OC1CC(C)(C)C[C@H]2C3=CC[C@@H]4[C@@]5(C)CCC(O[C@@H]6O[C@@H](C(=O)O)[C@@H](O)C(O[C@@H]7OC[C@H](O)[C@@H](O)[C@@H]7O[C@@H]7OC(CO)C(O)[C@@H](O)[C@@H]7O)C6O[C@@H]6OC(CO)C(O)C(O)C6O)[C@@](C)(CO)[C@@H]5CC[C@]4(C)[C@]3(C)CC(O)[C@@]12CO (some centres not stated),7,60*,46,0,6,9
COc1ccccc1NS(=O)(=O)c1cc(-c2cnc(C3CC3)o2)ccc1C,11,52*,9,-11,25,14
COc1cccc(N2C(=NC(=O)CCc3ccccc3)SC3CS(=O)(=O)CC32)c1 (configuration not stated),-25,-8,-6,9,2,-5
O=C(NNc1ccccc1[N+](=O)[O-])Nc1ccc(Cl)c(Cl)c1,22,-9,-2,19,1,5
O=C(CSc1nc2ncc(Cl)cc2[nH]1)N1CCOCC1,-3,-2,-4,0,2,86*
CCN(c1ccccc1)S(=O)(=O)c1ccc(OC)c(NC(=O)C2=NN(c3ccccc3)C(=O)CC2)c1,16,14,10,6,6,24
Cc1ccc(O)c(-c2cc(C(=O)Nc3ccc(S(=O)(=O)N4CC(C)OC(C)C4)cc3)[nH]n2)c1 (configuration not stated),-5,55*,2,9,-4,63
COc1ccc(NC(=O)c2ccc(NC3CC(=O)N(c4ccc(C)cc4C)C3=O)cc2)cc1 (configuration not stated),50,17,9,-56*,-2,-1
COc1cc(NS(=O)(=O)c2ccc(NC(=O)CCC(=O)O)cc2)nc(OC)n1,11,8,-4,-5,4,-2
O=C(c1cc(-c2cccc(O)c2)on1)N1CCN(C(c2ccccc2)c2ccccc2)CC1,29,82*,-1,-13,-32,44
Fc1ccc(-n2nnc(-c3cnc4ccccc4c3)n2)cc1,-28,52*,16,-12,21,46
O=C(Cc1csc(Nc2nc(=S)[nH]c3ccccc23)n1)NCCCN1CCN(c2ccccc2F)CC1,-56,68*,66*,-32,11,-2
CCOc1c(C)cnc2c1c(=O)n(CC(=O)NCC1CCCO1)c(=O)n2C (configuration not stated),15,-8,13,-4,2,9
O=C(Cn1c(=O)[nH]c2ccccc2c1=O)Nc1ccc2c(c1)OCO2,12,-50,-24,7,-70,-20
Cc1ccc(-c2[nH]ncc2/C=N/n2c(COc3ccccc3)nc3ccccc3c2=O)cc1,38,52*,-2,-18,14,-2
